This note sets out measurements from the OligoGym collection.
Also: reference of the scale not given here.

In one assay the target is DSPP. The assay is described as follows: pooled miR-30 sensor sort-seq; sequence = guide strand. As to conditions: shRNA.
Take TATCACTGTCATCATCTTCTGC: the sensor-assay potency score (higher = more potent) is -0.312.
The same measure, in the same setting: the same measure for TCTATCACCTTCATGCACCAGG: 0.183; for TTGCTGTCACTGCTGTCGCTGC: -0.804; for TTCACTGCTATCACTGCTGTTG: -0.29.
Same read-out and setting: the same measure for TTCACTTGTATTACCCTCGTTT: 0.22; for TTTATCCTCTTTACCTTCGTTG: -0.331.
On the same count and under the same terms, with TTCTCTATGGTTGAGCTTCTGG the figure was -0.413.

A further assay deals with DTNBP1. Described as above. As to conditions: shRNA.
TCACTTAAAGTCTTCAGCCCGG: the sensor-assay potency score (higher = more potent) is -0.801.
On the same count and under the same terms, with TCTAGTTCAGCTTTGAAGGTTT the figure was 0.0978; with TTCCTCAAAAAACTTCTGCCGC, -0.552.
Same read-out and setting: with TATTTTTCTTGTAATTCTCCAG the figure was -0.412; with TAAAACAACCTGGCTTTCCAGG, -0.923.
In turn, TGACTTGTCACTTAAAGTCTTC had a sensor-assay potency score (higher = more potent) of -0.418.
The same measure, in the same setting: with TTTTCTTGTAATTCTCCAGTTG the figure was -0.365; with TAAGTCTTCCAGATGCAGCAGG, -0.317.
Same read-out and setting: the same measure for ATTTTTCTTGTAATTCTCCAGT: -0.545; for TTTCTTGTAATTCTCCAGTTGC: -0.554.
Same read-out and setting: the same measure for TTTGCTTCTCTTGACTTGTCAC: 0.23; for TCATCGGACTGAACAACGGGGG: -0.232.

The target in the next assay is DTX1. The description is as above. As to conditions: shRNA.
TTTGAAAAGAGCAATCGCTGGC showed a sensor-assay potency score (higher = more potent) of 0.224.
Still for that read-out and setting: with TTGGATCCAAACTCGGTCTTGT the figure was 0.0701; with TGTCTAGGTAGCTAGCGTCCGG, -0.967; with TGTATCTTCGAACCACATCCTC, -0.0113.
TTCTTTTGTAGAACTGCTCAGT came in with a sensor-assay potency score (higher = more potent) of -0.299.
Still for that read-out and setting: with TAGATGAGGTAGCAGAAGCCTA the figure was -1.12; with TTGTTGGGTAGATAGCAGTGGC, -0.92.
Same read-out and setting: with TTTGTAGAACTGCTCAGTCATC the figure was -1.13; with TATTTCTCCACCCACAGTGGGA, -0.561; with TTCATCTGCGACATGCTGTTGA, 0.174.
Sequence TTGGTCTTGCGGCACACCCCGG registered a sensor-assay potency score (higher = more potent) of -0.985.
Same read-out and setting: the same measure for TTGACCAGCAGGCACTGCTGGC: -1.17.
Still for that read-out and setting: with TCTAGGTAGCTAGCGTCCGGGT the figure was -1.53.
As for TGTCTCTTCTCTTCCAGCCTGG, the sensor-assay potency score (higher = more potent) is 0.154.
On the same count and under the same terms, the same measure for TTTAAGGTGCTTCTTCTTGGTC: -0.486; for TTCACCTTCTGCATGTATCTTC: 0.43; for TGCTTCTTCTTGGTCTTGCGGC: -0.99.
Same read-out and setting: with TAGAACTGCTCAGTCATCTGGG the figure was 0.451.
The same measure, in the same setting: with TATCTTCGAACCACATCCTCGG the figure was 0.116.
Sequence TTGAAGTAGATGAGGTAGCAGA registered a sensor-assay potency score (higher = more potent) of -0.853.
As to TTTTGAAAAGAGCAATCGCTGG, the sensor-assay potency score (higher = more potent) is -0.945.
